# RORg inh – inhibitors of mouse ROR gamma transcriptional activity; Drosophila S2 Gal4-RORgamma UAS-luciferase reporter, 20 h; Potency, µM (doses to about 53.6 µM), for the others: top-dose activity change, negative = inhibition, actives largely listed as inhibitors; 5.4% of 310,000 active; AID 2551; further: potency means the concentration at half of the fitted maximal effect; on the % scale 0 is the no-effect control and ±100 the full control effect; nearly all actives have a fitted effect of over 60% in size
# Target sequence (P51450 whole entry, looked up, the tested form may be a part): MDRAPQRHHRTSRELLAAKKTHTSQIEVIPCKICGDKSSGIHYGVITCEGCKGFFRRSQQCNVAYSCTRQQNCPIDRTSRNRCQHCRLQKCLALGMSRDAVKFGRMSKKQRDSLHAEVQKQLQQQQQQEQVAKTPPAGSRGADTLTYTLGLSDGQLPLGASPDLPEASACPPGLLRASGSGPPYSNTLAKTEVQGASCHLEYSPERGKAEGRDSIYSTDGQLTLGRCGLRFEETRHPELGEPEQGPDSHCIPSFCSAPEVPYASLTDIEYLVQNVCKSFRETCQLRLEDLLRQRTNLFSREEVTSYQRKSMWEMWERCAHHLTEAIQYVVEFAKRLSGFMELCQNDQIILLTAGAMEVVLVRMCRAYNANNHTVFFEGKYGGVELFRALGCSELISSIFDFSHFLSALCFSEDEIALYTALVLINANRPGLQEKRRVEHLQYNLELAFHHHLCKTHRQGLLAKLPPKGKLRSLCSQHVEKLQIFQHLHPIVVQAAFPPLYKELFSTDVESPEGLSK
#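 A Gal4/UAS one-hybrid system in insect cells: metallothionein-promoter Gal4–ROR gamma fusion plus Photinus luciferase reporter. Copper sulfate 700 uM final, 20 hr ambient incubation, luminescent detection after 10 min with reagent.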
# IL-1B inflam inh – inhibitors of inflammasome signaling (IL-1 beta secretion); THP-1 LPS/ATP IL-1B secretion, AlphaLISA, 16 h; hits give low values; activity change, % at 57.5 µM; 4.7% of 360,000 active; AID 743279; in the data active means activity change below about -50%; inconclusive means mostly about -30% to -49%; further: on the % scale 0 is the no-effect control and ±100 the full control effect
#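 THP-1 cells pretreated 1 hr with compounds (up to 57.5 uM final), then stimulated with LPS (250 ng/mL final) plus ATP (1.25 mM final); secreted IL-1B measured by AlphaLISA after 16 hr, decreased signal indicating inhibition.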
# VP16 counter – inhibits Gal4-VP16 luciferase reporter, ROR gamma counter-screen | Drosophila S2 Gal4-VP16 UAS-luciferase, luminescence, 20 h | Potency, µM (doses to about 53.6 µM), for the others: at the highest dose activity, negative = inhibition, usual class: inhibitors | 3.5% of 310,000 active | AID 2546;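 further: Gal4-VP16 expression switched on by copper sulfate through the metallothionein promoter; potency means the concentration at half of the fitted maximal effect; on the % scale 0 is the no-effect control and ±100 the full control effect; nearly all actives have a fitted effect of over 50% in size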
# MCF10A rereplic – induces DNA re-replication in MCF 10a normal breast cells | 2.9% of 350,000 active | AID 624296 | Potency, µM (highest dose often 46.1 µM), for inactives: top-dose activity, positive = re-replication, most hits filed as activators | MCF 10A DNA re-replication, Hoechst nuclear intensity, 48 h; further: potency means the concentration at half of the fitted maximal effect; % of control where 0% means no effect; nearly all actives have a fitted effect of over 50% in size
# SW480 rerep – inducers of DNA re-replication in SW480 colon cancer cells | SW480 DNA re-replication, Hoechst DNA content imaging, 48 h | Potency, µM (doses to about 46.1 µM), inactives show at the top dose re-replication activation, most hits filed as activators | 1.8% of 340,000 active | AID 624297; further: potency means the concentration at half of the fitted maximal effect; % of control where 0% means no effect; nearly all actives have a fitted effect of over 55% in size
#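 SW480 cells exposed to compounds for 48 hr at 37 C, 5% CO2, then Hoechst-stained 40 min. Nuclear DNA content imaged by fluorescence scanning (405 nm excitation, 500-530 nm emission); re-replication scored as increased high-intensity nuclei.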
# An asterisk follows results filed as active; ? = inconclusive; nt = not tested or not shown; [ ] = remark or other dose. Rows were chosen to be rich in hits. Some 11% of all compounds tested hit in one or more screens of this group. Unless noted, the call rests on the fitted dose curve; in most records, active means well fitted curve in the direction sought with a large enough effect; inconclusive means small, poorly fitted or top-dose-only effect, or another doubt; inactive means no such curve, though single readings can be large; an effect the other way counts as inactive or inconclusive.
SMILES,RORg inh,IL-1B inflam inh,VP16 counter,MCF10A rereplic,SW480 rerep
Cc1ccc(-c2c(C(=O)N/N=C/c3ccsc3)nnn2-c2nonc2N)cc1,7.1µM*,0,20µM*,1%,-13%
COc1ccc(OC)c(C(=O)COC(=O)c2[nH]c(C)c(C(C)=O)c2C)c1,nt,26,nt,0%,-6%
Fc1ccccc1Cn1cc(C(=S)N2CCOCC2)c2ccccc21,?,-25,14%,17%,-13%
Nc1nc(SCc2ccccn2)c2ncn(C3OC(CO)C(O)C3O)c2n1 (configuration not stated),nt,29,nt,-5%,2%
COCCn1cc(C(=S)N2CCCCC2)c2ccccc21,16µM*,-19,?,-44%,10%
COc1ccc(COC(=O)N/N=C2/C[C@@H](O)[C@@H](O)[C@@H]3[C@@H]4C(=O)N(Cc5ccc6c(c5)OCO6)C(=O)[C@H]4CC[C@H]23)cc1,2%[10 µM],nt,-2%[10 µM],nt,nt
Cc1ccccc1NC(=S)N/N=C1\CC(C)(C)Oc2ccc(O)cc21,?,-7,-8%,16%,19%
Clc1cc2cccnc2c2ncccc12,nt,230,nt,-11%,14%
Cc1noc(C)c1-c1cc(N(C)C)ncn1,-7%,nt,7%,nt,nt
Cc1onc(-c2ccccc2)c1C(=O)NCC(=O)Nc1cc(Cl)ccc1Cl,nt,?,nt,2%,-5%
Cc1ccc(S(=O)(=O)N2CCCCC2)cc1NC(=O)C1CC(=O)N(c2ccc3c(c2)OCCO3)C1 (configuration not stated),nt,7,nt,2%,?
Cc1cc(C)c(OCCCNCc2ccccc2)c(Br)c1,3%[1.91 µM],-72*,-12%,?,5%
N#CNC(=Nc1cccc(F)c1)SCc1ccccc1F,-2%[10 µM],-12,?,4.6µM*,3%
COc1ccc(-c2csc(NC(=O)c3cc(C)oc3C)n2)cc1OC,9%,-84*,10%,?,?
O=C(O)c1ccccc1SC1CC(=O)N(c2ccccc2)C1=O (configuration not stated),13µM*,0,4µM*,?,?
CC(=O)CC(=O)Nc1ccc(C(N)=O)cc1,11µM*,-8,-2%,0%,-11%
COc1ccc([C@H]2C[C@H](O)[C@@H](n3cc(-c4ccc(F)cc4)nn3)CN2C(=O)c2cccs2)cc1,nt,-6,nt,nt,nt
CC(Cc1ccc(O)c(O)c1)(NN)C(=O)O (configuration not stated),-10%,nt,-17%,nt,nt
CCCCCCSc1ccc(-c2nc3ccc(Cl)cn3c2NCCCC)cc1OC,nt,-15,nt,?,-4%[9.22 µM]
CN(C(=O)c1cccc(NC(=O)Cc2cccc(NC(=O)C3CCCN(C(=O)C4CCCC4)C3)c2)c1)C1CC1 (configuration not stated),nt,-8,nt,?,29%
CC1CCc2nc(NC(=O)CN3CCN(Cc4ccc5c(c4)OCO5)CC3)sc2C1 (configuration not stated),-53%,?,-22%,13µM*,2%
O=C(c1ccccc1)c1ccccc1N1C(=O)C=CC1=O,5µM*,-98*,7.1µM*,5.2µM*,?
O=C(CSc1nc2ccc(Nc3nc(N4CCOCC4)nc(N4CCOCC4)n3)cc2s1)Nc1ccccc1Cl,?,0,?,18µM*,?
Cc1ccc2nc(N3C(=O)C(O)=C(C(=O)c4ccco4)C3c3ccc(O)cc3)sc2c1 (configuration not stated),2%,nt,1%,nt,nt
COc1ccc(S(=O)(=O)NCC2CCCN(Cc3ccc(OC)cc3F)C2)cc1 (configuration not stated),-15%,-15,0%,2%,?
SMILES,RORg inh,IL-1B inflam inh,VP16 counter,MCF10A rereplic,SW480 rerep
COc1cccc(-c2ccc3ncnc(NCCNC(C)=O)c3c2)c1,21%,nt,-12%,nt,nt
CCCN(CCC)CCCNC(=O)c1cc2c(-c3ccc(OC)c(OC)c3)nn(C)c2s1,-11%,-52*,-15%,18µM*,?
Cc1cccn2c(=O)c3cc(C(=O)NC4CCCC4)c(=N)n(C4CCCC4)c3nc12,-19%,-9,13%,3.5µM*,7.1µM*
CC(C)CCNC(=O)c1ccc(CSCc2cccc(F)c2)o1,17%,-63*,12%,19%,-5%
O=C1C=C(c2cc(Cl)cc(Cl)c2)C[C@@H](c2ccc3c(c2)OCO3)C1,nt,6,nt,?,?
COc1cc(CNc2ccc3[nH]c(=O)[nH]c3c2)ccc1OCc1ccc(Cl)cc1,2.8µM*,-2,?,16%,-14%
CN(CC(=O)Nc1ccccc1C(F)(F)F)C(=O)C1=COCCO1,nt,0,nt,1%,-2%
O=C(CN1CCOCC1)N/N=C/c1c(O)ccc2ccccc12,?,60,1.4µM*,5%,?
c1cncc(CNc2nc(-c3ccoc3)nc3ccccc23)c1,4%,nt,6%,nt,nt
CCN1CCCC1CNC(=O)c1ccc(Sc2ccc(F)cc2)c([N+](=O)[O-])c1 (configuration not stated),1%,-19,4%,4%,2%
COc1ccc(C2(c3ccc(OC)cc3)NC(=O)N(CC(=O)N(C)C3CCC(C)CC3)C2=O)cc1 (configuration not stated),nt,-56*,nt,13%,6%
Cc1cccc(NC(=S)N=Nc2c(O)n(C)c3ccc(S(=O)(=O)N4CCOCC4)cc23)c1,0.13µM*,3,0.71µM*,20%,?
O=C(c1cccc(F)c1)N1CCC2(CC1)CCN(C(c1ccccc1)c1ccccc1)CC2,13%,nt,4%,nt,nt
CCOC(=O)CC(=O)CSc1nc2ccc(C)cc2cc1C#N,?,6,11%,23µM*,-1%
C[C@]12c3[nH]c4ccccc4c3CCN1C(=O)C(CC(=O)NCc1cccc(C(F)(F)F)c1)C[C@@H]2C(=O)N1CCCCC1 (some centres not stated),nt,-66*,nt,?,-35%
COc1cc(-c2nc3ccc4ccccc4c3c3c2CCC3)cc(OC)c1OC,5.6µM*,-1,22µM*,16%,1%
Cc1ccc(C(=O)Nc2ccc3c(c2)OCO3)cc1,?,-19,-25%,22%,2%
O=C(NC1CCCCC1)c1cccc2c1C(=O)c1ccc(-c3ccc(OC(F)(F)F)cc3)cc1S2(=O)=O,nt,11,nt,0.92µM*,0%
CCCc1cc2c(=O)c(-c3nc4ccccc4s3)c(COCC(=O)O)oc2cc1O,11%,53,8%,23µM*,?
CCOc1cc(C)nc(N2CCC(C(=O)NC3CC3)CC2)n1,nt,15,nt,0%,-11%
CC(C)(C)C1=CC(=O)C(=O)C(C(C)(C)C)=C1,10µM*,-65*,13µM*,?,18µM*
O=C(Nc1nc2c(F)cc(F)cc2s1)C1CCN(C(=O)c2ccc(F)cc2)CC1,nt,10,nt,-8%,-28%
CCCCN1CNC(=S)N(CCc2ccc(OCC)c(OCC)c2)C1,3.2µM*,27,14µM*,-52%,-6%
Cc1sc2ccc3sccc3c2[n+]1C,5%,-95*,-18%,15%,-4%
CCCCCCCCNC(=O)/C(C#N)=C/c1ccccc1[N+](=O)[O-],3.2µM*,?,7.9µM*,?,-39%

# Assay outcomes deposited in PubChem by National Center for Advancing Translational Sciences (NCATS).
